Source: PubChem
Mcl-1 Bim block = inhibitors of Bim-Mcl-1 interaction, human | Bead-based flow cytometry, Bim peptide-Mcl-1 binding | inhibition, % at 10 µM | 190,000 compounds, 0.1% hits | AID 1009; in the data active = inhibition above about 40%
14-3-3 Bad inh = disrupts binding of bovine 14-3-3 zeta to phospho-Bad peptide; TR-FRET 14-3-3zeta/Dy647-pBad peptide displacement, 1 h; inhibition, % at 21.7 µM; P63103; 220,000 compounds, 0.71% hits;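 active = inhibition above about 70%, limit read from the data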
Target sequence (P63103 whole entry, looked up): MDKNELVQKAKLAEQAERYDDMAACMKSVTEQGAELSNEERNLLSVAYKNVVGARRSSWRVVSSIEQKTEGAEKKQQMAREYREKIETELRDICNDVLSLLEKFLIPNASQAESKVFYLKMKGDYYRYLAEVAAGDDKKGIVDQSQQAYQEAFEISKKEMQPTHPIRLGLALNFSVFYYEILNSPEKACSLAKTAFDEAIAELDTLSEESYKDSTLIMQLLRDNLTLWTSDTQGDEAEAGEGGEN
p47phox inh = blocks human p47phox regulatory protein of NADPH oxidases. 220,000 compounds, 0.53% hits. p47phox/p22phox peptide binding, fluorescence polarization, 2 h. P14598. inhibition, % at 24.7 µM. AID 1274
Target sequence (P14598 whole entry, looked up): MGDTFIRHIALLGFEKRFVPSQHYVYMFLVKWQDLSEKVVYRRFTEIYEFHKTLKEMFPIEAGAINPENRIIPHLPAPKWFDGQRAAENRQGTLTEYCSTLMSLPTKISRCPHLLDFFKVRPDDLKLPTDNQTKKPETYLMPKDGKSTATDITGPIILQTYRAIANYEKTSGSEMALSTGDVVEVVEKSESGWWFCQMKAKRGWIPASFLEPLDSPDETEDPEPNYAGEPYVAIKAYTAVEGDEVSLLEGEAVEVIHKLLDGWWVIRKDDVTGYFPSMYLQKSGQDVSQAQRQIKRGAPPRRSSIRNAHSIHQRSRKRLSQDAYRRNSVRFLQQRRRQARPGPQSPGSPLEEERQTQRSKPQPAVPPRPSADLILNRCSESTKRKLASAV
eIF4E 4G PPI = blocks eIF4E binding to eIF4G. P63073+Q04637. TR-FRET eIF4E-eIF4GI(517-606) binding, 2 h. inhibition, % at 21.7 µM. 220,000 compounds, 0.37% hits. AID 782
Mcl1-Bid inh = disrupts binding of human Mcl-1 to Bid peptide | Q07820 | inhibition, % at 21.7 µM | AID 1021 | 220,000 compounds, 0.97% hits | TR-FRET Mcl-1/Bid-Dy647 peptide binding, 1536-well;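 active = compounds that cut the binding signal by more than half at the single screening dose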;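 also: His-tagged Mcl-1 with europium anti-His antibody binding Bid BH3 peptide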
Mcl1-Noxa inh = disrupts binding of human Mcl-1 to Noxa peptide. Q07820. TR-FRET Mcl-1/Noxa peptide binding, 2 h. inhibition, % at 21.7 µM. 220,000 compounds, 1.5% hits. AID 1022;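 active = compounds that cut the protein-peptide binding signal by more than 50% relative to plate controls in a single-dose test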;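 also: His-tagged Mcl-1 with rhodamine Noxa BH3 peptide and terbium anti-His antibody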
Large screens that a line does not name were inactive; [ ] = another dose, or the depositor's remark. The list is not random: actives were taken first. Their share in the collection is about 3.3%.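 The calls were made as follows, unless noted: active = inhibition above about 30% (limit read from the data); inactive = the rest.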

CC(NC(=O)Cn1cccc1C(=O)c1ccccc1)c1ccc2c(c1)OCCO2 (centres undefined)	p47phox inh 70.7
CC/C(O)=C1\C(=O)CC(c2ccccc2)CC1=NC(C)C (centres undefined)	none
COc1cccc2c1nc(C)c1cc(C)oc12	Mcl1-Bid inh 99
Clc1nssc1=Nc1ccc(Br)cc1	eIF4E 4G PPI 51.0
Cc1ccc(-n2c(SCC(=O)NCCN3C(=O)CSC3=O)nnc2-c2ccccc2)cc1	none
Cc1ccc(/C=C2\SC(=S)N(C(Cc3ccccc3)C(=O)O)C2=O)cc1 (centres undefined)	none
N#C/C(=C\c1cn(-c2ccccc2)nc1-c1cc2ccccc2o1)c1nc2ccccc2[nH]1	Mcl1-Noxa inh 59
Cc1n(N)c2ccccc2[n+]1CC(=O)c1ccccc1	none
O=c1n(Cc2ccccc2Cl)nc2n1-c1ccccc1SC2	none (no result: Mcl-1 Bim block)
CC(=O)Nc1ccc2sc(C)nc2c1	eIF4E 4G PPI 64 (no result: Mcl-1 Bim block)
CCOc1cccc(CNCCO)c1OCc1ccc(Cl)cc1Cl	Mcl1-Bid inh 72
CCc1cc(C(N)=S)ccn1	Mcl1-Noxa inh 53.1
COc1ccc(CN2C(=O)Cc3c2nc(N)c2c(N)nc(N4CCCCC4)c(C#N)c32)cc1	Mcl1-Noxa inh 58.0
Cc1nn(CC(O)COc2ccc3c(c2)CCC3)c(C)c1Br (centres undefined)	none
Cc1occc1C(=O)NNC(=O)C1CC1	none
NC(=S)c1cc2cc(Cl)ccc2oc1=O	none (no result: Mcl-1 Bim block)
Fc1ccc(CSc2ccc3nnc(-c4cccnc4)n3n2)cc1	none
Cn1c(N)c(C(=O)COC(=O)c2cc(-c3ccco3)nc3ccccc23)c(=O)n(Cc2ccccc2)c1=O	Mcl1-Noxa inh 106
CC(C)CC(=O)Nc1ncc([N+](=O)[O-])s1	none (no result: Mcl-1 Bim block)
N#CC1=C(S)N(c2ccccc2)C(c2ccc(-c3cccc(Cl)c3)o2)NC1=O (centres undefined)	Mcl1-Noxa inh 69.0
COc1ccc(CNC(=O)CCC(=O)Nc2nnc(CC(C)C)s2)cc1	none (no result: Mcl-1 Bim block)
CC(=O)c1ccc(N2CCN(C(=O)CCCn3c(=S)[nH]c4cc5c(cc4c3=O)OCO5)CC2)cc1	Mcl1-Bid inh 55
Cn1c(N)c(C(=O)COC(=O)c2cc(-c3ccco3)nc3ccccc23)c(=O)n(C)c1=O	Mcl1-Noxa inh 87
NC(=O)CC(NC(=O)Cc1ccc(Br)cc1)c1ccc(NCc2ccc(F)cc2)c([N+](=O)[O-])c1 (centres undefined)	none (no result: Mcl-1 Bim block)
CCOc1ccc(Nc2ncnc3c2cnn3-c2ccccc2)cc1	none
C/C(O)=C(/C=Nc1ccccc1)C(=O)Nc1ccccc1	none
COc1cc(C2Nc3cccc4cccc(c34)N2)cc(OC)c1O	Mcl1-Noxa inh 99.7
CCCOc1ccc(S(=O)(=O)NNC(=O)c2cc3ccccc3o2)cc1	none
COc1cc(/C=C2/SC(=S)N(CC3CCCO3)C2=O)ccc1O (centres undefined)	Mcl1-Bid inh 72
O=C(Nc1nc(-c2ccncc2)cs1)c1ccco1	Mcl1-Noxa inh 94
O=C(COc1ccccc1[N+](=O)[O-])N/N=C/c1ccc(O)c([N+](=O)[O-])c1	none
C=CC#CC[N+]1(CC#Cc2ccccc2)CCOCC1	p47phox inh 61
COc1ccc(C(=O)CSc2nnc(CN3CCCC3)n2-c2ccc(F)cc2)c(OC)c1	Mcl1-Noxa inh 53
CCCNS(=O)(=O)c1ccc(NC(=O)c2ccccn2)cc1	none
COc1cc2c(C#N)c(N3CCCCC3)nc(N)c2c(N)n1	none
Nc1nc2n(n1)C(c1ccco1)CC(c1ccccc1)N2 (centres undefined)	p47phox inh 46
CCN(CC)c1ccc(N=Cc2c(C)[nH]c3ccccc23)cc1	eIF4E 4G PPI 32[fluorescence artefact?], Mcl1-Noxa inh 61
CCN(CC)S(=O)(=O)c1cc(NC(=O)CSc2nnc(-c3cccs3)o2)ccc1C	p47phox inh 51.9
COc1ccccc1NC(=O)CSc1ccc2nnc(-c3ccc(C)cc3)n2n1	p47phox inh 35.1
COc1ccccc1Oc1c(C)oc2c(CN3CCOCC3)c(O)ccc2c1=O	none (no result: Mcl-1 Bim block)
Fc1ccc(-c2nc(-c3cnccn3)no2)c(Cl)c1	none (no result: Mcl-1 Bim block)
COC(=O)c1c(-c2c(Cl)cccc2Cl)noc1C(=O)NNC(=O)N(C)C	none (no result: Mcl-1 Bim block)
NNC(=O)c1csc(-c2ccc(C(F)(F)F)cc2Cl)n1	none (no result: Mcl-1 Bim block)
O=C(O)c1cnn2c(C(F)(F)F)cc(-c3ccco3)nc12	Mcl1-Bid inh 79
Cc1ccc(C(=O)COC(=O)CNC(=O)c2ccc(N3C(=O)c4ccccc4C3=O)cc2)cc1C	Mcl1-Noxa inh 83
CCOc1ccc2nc(N3C(=O)/C(=C/c4ccccc4)NC3=S)sc2c1	none
CC(=O)OC1=C(C#N)Cn2ccc3cccc1c32	eIF4E 4G PPI 32
Cc1ccccc1NCC(=O)N=Nc1c(O)[nH]c2ccc([N+](=O)[O-])cc12	Mcl1-Noxa inh 53 (no result: Mcl-1 Bim block)
COc1ccc(N2CSC3=C(C#N)C(c4cccs4)CC(=O)N3C2)cc1 (centres undefined)	eIF4E 4G PPI 47[fluorescence artefact?]
O=C(CN1CCOCC1)N/N=C/c1ccc(C(=O)O)cc1	none
COc1cccc(Oc2c(C)oc3c(CN4CCCC4)c(O)ccc3c2=O)c1	Mcl1-Bid inh 96.2 (no result: Mcl-1 Bim block)
CC(=O)NS(=O)(=O)c1ccc2sc(C)nc2c1	none (no result: Mcl-1 Bim block)
CC(C)NC(=O)c1ccccc1-c1nc(-c2ccccc2Cl)no1	none
O=[N+]([O-])c1ccccc1/C=C/C=N/n1c(-c2ccc(Cl)cc2)n[nH]c1=S	14-3-3 Bad inh 79.0
CCc1[nH]c(=S)c(C#N)c2c1CCCC2	Mcl1-Noxa inh 59
COC(=O)c1ccc(C(=O)OC)c(NC(=S)N2CCOCC2)c1	none
COc1ccccc1C(CC(=O)Nc1ccc(C)c(C)c1)c1ccc(OC(C)C)cc1 (centres undefined)	Mcl1-Noxa inh 55.2
CC(C)Cn1c(N)c(C(=O)COC(=O)c2ccccc2F)c(=O)n(C)c1=O	none
Cc1nnc(Sc2cc(C(=O)NC3CC3)c3ccccc3n2)s1	Mcl1-Bid inh 98.6 (no result: Mcl-1 Bim block)
COC(=O)c1nc(N)sc1C	none
O=C(O)c1cc(O)c2c(c1)C(=O)c1cccc(O)c1C2=O	14-3-3 Bad inh 74.2, Mcl1-Noxa inh 61.2
Cc1cc(C)c(OCC(O)CN2CCN(c3ccccn3)CC2)c(C)c1 (centres undefined)	none
Nc1ccccc1-c1nnc(-c2ccccc2N)n1N	none
CCNS(=O)(=O)c1ccc2c(c1)n(C)c(=O)n2C	none
COc1ccccc1-c1cc(C(=O)Nc2sc3c(c2C#N)CCC(C)C3)c2ccccc2n1 (centres undefined)	none
O=C1CCCC(O)=C1C1C2=C(CCCC2=O)OC2=C1C(=O)CCC2	none
C(=N\N1CCN(Cc2ccccc2)CC1)/c1ccccc1	none (no result: Mcl-1 Bim block)
